# Activity calls are given as the source filed them. Rule for the calls: active = hit-call score of the fitted dose curve at least 0.9, where 1 is the maximum; inactive = score below 0.9.
# Assay: ATG_NFI_CIS: Attagene CIS-FACTORIAL HepG2 Assay for human Nuclear Factor I (NFI) (AID 2282989)
# Settings: HepG2 cis-regulatory reporter, NFI response element transcription; actives raise or lower the signal
# Procedure: ATG_CIS is a cell-based, multiplexed-readout assay that uses HepG2, a human liver cell line, with measurements taken at 24 hours after chemical dosing in a 24-well plate.ATG_NFI_CIS is one of 52 assay component(s) measured or calculated from the ATG_CIS assay. It is designed to make measurements of mRNA induction, a form of inducible reporter, as detected with fluorescence intensity signals by Reverse transcription polymerase chain reaction (RT-PCR) and Capillary electrophoresis technology.Data from the assay component ATG_NFI_CIS was analyzed into 1 assay endpoint. This assay endpoint, ATG_NFI_CIS, was analyzed with bidirectional fitting relative to DMSO as the negative control and baseline of activity. Using a type of inducible reporter, measures of mRNA for gain or loss-of-signal activity can be used to understand the reporter gene at the transcription factor-level as they relate to the gene NFIA. Furthermore, this assay endpoint can be referred to as a primary readout, because this assay has produced multiple assay endpoints where this one serves a reporter gene function. To generalize the intended target to other relatable targets, this assay endpoint is annotated to the dna binding intended target family, where the subfamily is nuclear factor I.
# Human liver HepG2 cells are transiently transfected with multiple reporter transcription units (MRTUs) in 6-well plates using FuGene 6 reagent (Roche; 3 ml FuGene/1 mg DNA). The MRTU constructs are regulated by a cis-regulating element (promoter). […] A major difference between the CIS and TRANS system is that in CIS activities of endogenous TFs are measured, whereas the TRANS assay evaluates changes in activities of exogenous, chimeric NR-Gal4 proteins. […] At the end of 24 hour incubation, total RNA was isolated using TriZol reagent (Invitrogen). The isolated RNA is then reverse-transcribed using oligo(dT) primer and Mo-MLV reverse transcriptase (Invitrogen) with DNAse I (Ambion) treatment for 30 min. The one-tenth of the produced cDNA was amplified by PCR using Taq DNA polymerase (Invitrogen) and two reporter sequence-specific primers. The PCR products were fluorescently labeled by primer extension with 6-arboxyfluorescein (6-FAM) 5'-labeled reporter sequence-specific primer (2 min at 95 C, 20 s at 68 C and 10 min at 72 C) and these products were digested with 5U of HpaI (New England Biolabs) for 2h at 37 C. The fragments were purified using Qiaquick PCR columns (Qiagen), analyzed on an ABI 3130xL genetic analyzer (Applied Biosystems) with peak positions identified by using a set of X-rhodamine (ROX)-labeled MapMarker1000 molecular weight standards (BioVentures). The raw capillary electrophoresis data was processed using Attagraph software (Attagene).
Compound,outcome,AC50
NC1CCCCC1N (stereo not given),inactive,–
CCC(Cl)C(Cl)C(Cl)CC(Cl)C(Cl)C(C)Cl (stereo not given),inactive,–
OCCCCC(O)CO (stereo not given),inactive,–
CCCCCCC(O)CCCCCCCCCCC(=O)O (stereo not given),inactive,–
CC(C)CCOC(=O)c1ccccc1,inactive,–
OCc1ccc(Cl)cc1Cl,inactive,–
CC(=O)CC(=O)Nc1ccccc1,inactive,–
CCCCCCCCC=CCCCCCCCC1=NCCN1CCO,–,6.21 µM (active)
CC(C)NCC(O)COc1ccc(CC(N)=O)cc1 (stereo not given),inactive,–
NCCNc1cccc2ccccc12,–,178 µM (active)
CC(C=O)Cc1ccc(C(C)(C)C)cc1 (stereo not given),inactive,–
N#Cc1ccc(CC(=O)c2cccc(C(F)(F)F)c2)cc1,–,188 µM (active)
CCCSc1ccc2nc(NC(=O)OC)[nH]c2c1,inactive,–
CCOC(=O)CN,inactive,–
Oc1ccc2cc(SSc3ccc4cc(O)ccc4c3)ccc2c1,–,34.1 µM (active)
C=Cc1ccc(C)cc1,inactive,–
O=C(O)c1ccc(O)cc1,inactive,–
CCCC(=O)OC(C)(C)Cc1ccccc1,inactive,–
O=C1OC(=O)c2c(Cl)c(Cl)c(Cl)c(Cl)c21,inactive,–
CCN(CCC#N)c1ccc(N=Nc2ccc([N+](=O)[O-])cc2)cc1,inactive,–

Compound,outcome,AC50
COc1cccc(OC)c1O,inactive,–
CC(C)C[C@H](NC(=O)OCC1c2ccccc2-c2ccccc21)C(=O)O,inactive,–
CCc1ccc(O)c(OC)c1,inactive,–
CN1CCOCC1,inactive,–
C=C(C)CNCC,inactive,–
C[C@H]1O[C@@H](O[C@H]2[C@@H](O)C[C@H](O[C@H]3[C@@H](O)C[C@H](O[C@H]4CC[C@@]5(C)[C@H](CC[C@@H]6[C@@H]5C[C@@H](O)[C@]5(C)[C@@H](C7=CC(=O)OC7)CC[C@]65O)C4)O[C@@H]3C)O[C@@H]2C)C[C@H](O)[C@@H]1O,–,0.0705 µM (active)
CC1=CC[C@@]23C[C@@H]1C(C)(C)[C@@H]2CC[C@H]3C,inactive,–
CCNCCO,inactive,–
O=CCc1ccccc1,inactive,–
CCCCCCCC/C=C\CCCCCCCC(=O)OCC,inactive,–
CN(C)c1cccc(O)c1,inactive,–
CCCCCCC(C)Nc1ccc(Nc2ccccc2)cc1 (stereo not given),inactive,–
CC/C=C\CC/C=C/CO,inactive,–
CCCOC(=O)c1c(Cl)c(Cl)c(Cl)c(Cl)c1C(=O)OCCC,–,156 µM (active)
CCCC(=O)c1ccccc1,inactive,–
CC=CC=CCOC(=O)C(C)C,inactive,–
CCCCOCC,inactive,–
Cc1ccc(S(=O)(=O)Oc2ccc(N=Nc3ccc(-c4ccc(N=Nc5c(O)ccc6cc(S(=O)(=O)O)cc(S(=O)(=O)O)c56)c(C)c4)cc3C)cc2)cc1,inactive,–
CCCCC(CC)C(=O)OC(C)C (stereo not given),inactive,–
OCCOCCN1CCN(C2=Nc3ccccc3Sc3ccccc32)CC1,inactive,–

# — PubChem BioAssay (EPA / NIEHS)
